Measurements as given in publication PMC5540273 (PLoS ONE, 2017).
“And” between values parts separate entries of the source, which are not always exact repeats. Equal entries are not always repeated. Where two headings read alike, the source gives them in different places.

Assays:
Conditions in all cases: concentration: 1 μM, replicates: in singlicate, n = 1
DAPK1 = tested on: DAPK1
DAPK2 = tested on: DAPK2
DAPK3 = tested on: DAPK3
DCAMKL1 = tested on: T1, DCAMKL1
T1 construct: gene DCLK1

DCAMKL2 = tested on: T2, DCAMKL2
T2 construct: gene DCLK2

DCAMKL3 = tested on: T3, DCAMKL3
T3 construct: gene DCLK3

DDR1 = tested on: DDR1
DDR2 = tested on: DDR2
DLK = tested on: T4, DLK
T4 construct: gene MAP3K12

DMPK2 = tested on: T5, DMPK2
T5 construct: gene CDC42BPG
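Note: KINOMEscan kinase panel screen.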

Row | Structure (SMILES) | %Inh (DAPK1) [%] | %Inh (DAPK2) [%] | %Inh (DAPK3) [%] | %Inh (DCAMKL1) [%] | %Inh (DCAMKL2) [%] | %Inh (DCAMKL3) [%] | %Inh (DDR1) [%] | %Inh (DDR2) [%] | %Inh (DLK) [%] | %Inh (DMPK2) [%] | %Inh (DAPK1; 1 µM) | %Inh (DAPK2; 1 µM) | %Inh (DAPK3; 1 µM) | %Inh (DCAMKL1; 1 µM) | %Inh (DCAMKL3; 1 µM) | %Inh (DDR1; 1 µM) | %Inh (DDR2; 1 µM) | %Inh (DLK; 1 µM) | %Inh (DMPK2; 1 µM) | %Inh (DCAMKL2; 1 µM)
1 | Cc1cccc(-c2nc(Nc3ccc4ncsc4c3)c3ccccc3n2)n1 [GW867588] | 0 | 0 | 23 | 0 | 7 | 0 | 0 | 35 | 0 | 9 |  |  |  |  |  |  |  |  |  | 
2 | Cc1c2ccc(N(C)c3ccnc(Nc4cccc(S(N)(=O)=O)c4)n3)cc2nn1Cc1ccccc1.Cl.Cl [GW787226] | 0 | 1 | 0 | 24 | 0 | 0 | 97.7 | 96.8 | 0 | 0 |  |  |  |  |  |  |  |  |  | 
3 | N#Cc1ccc(-c2cc(-c3c[nH]nc3-c3ccccn3)ccn2)cc1 [GW693028] | 0 | 0 | 16 | 8 | 17 | 0 | 0 | 1 | 40 | 0 |  |  |  |  |  |  |  |  |  | 
4 | NS(=O)(=O)c1cccc(-c2ccc3ncc(N4CCOCC4)nc3c2)c1 [GSK1535721] | 18 | 12 | 18 | 10 | 0 | 0 | 0 | 23 | 26 | 1 |  |  |  |  |  |  |  |  |  | 
5 | C[C@@H](Oc1cc(-n2cnc3ccc(NC(=O)NC(C)(C)C)cc32)sc1C(N)=O)c1ccccc1Cl [GSK346294] | 20 | 10 | 19 | 31 | 0 | 0 | 16 | 18 | 33 | 16 |  |  |  |  |  |  |  |  |  | 
6 | O=C1Cc2cc(Nc3nc(NCc4cccc(S(=O)(=O)C(F)(F)F)c4)ncc3C(F)(F)F)ccc2N1 | 0 | 0 | 0 | 15 | 0 | 12 | 0 | 11 | 33 | 19 |  |  |  |  |  |  |  |  |  | 
7 | O=C(c1ccc(-c2cc(-c3c[nH]nc3-c3ccccn3)ccn2)cc1)N1CCOCC1 [GW812171] | 0 | 0 | 11 | 30 | 0 | 0 | 0 | 30 | 0 | 0 |  |  |  |  |  |  |  |  |  | 
8 | CCCCCc1nc2c(N)ncnc2n1CCCCC [SKF-97255] | 0 | 0 | 0 | 23 | 0 | 5 | 0 | 21 | 0 | 0 |  |  |  |  |  |  |  |  |  | 
9 | Cc1cccc(Cn2ccn3c(=O)cc(N4CCOCC4)nc23)c1 [GSK2297542] | 9 | 5 | 0 | 21 | 14 | 28 | 0 | 6 | 49 | 16 |  |  |  |  |  |  |  |  |  | 
10 | Cc1ccc(NC(=O)c2ccnc(N3CCN(C)CC3)c2)cc1-c1ccc(C(=O)NCC2CC2)cc1 [GW775604] | 5 | 0 | 0 | 0 | 15 | 0 | 77 | 59 | 0 | 0 |  |  |  |  |  |  |  |  |  | 
11 | CC(C)(CN)c1nc(-c2ccc(Cl)c(O)c2)c(-c2ccncc2)[nH]1.O=C(O)C(F)(F)F [SB-477794] |  |  |  |  | 0 |  |  |  |  |  | 11% and 19% | 0% and 5% | 33% and 17% | 7% and 3% | 29% and 36% | 94.5% and 90.8% | 80% and 78% | 37% and 42% | 90.8% and 88% | 
12 | Cl.Cl.Cl.Fc1ccc(-c2ncn(C3CCNCC3)c2-c2ccnc(Nc3ccccc3)n2)cc1 [SB-238039] |  | 0 |  |  |  |  |  |  |  |  | 0% and 24% |  | 18% and 0% | 18% and 12% | 8% and 75% | 87% and 84% | 87% and 63% | 29% and 7% | 99.9% and 99.8% | 22% and 33%
13 | O=C(NCCCN1CCOCC1)c1cccc(Nc2nccc(Nc3ccc(Oc4ccccc4)cc3)n2)c1 [GW663929] | 48 | 35 | 81 | 38 | 0 | 3 | 35 | 50 | 13 | 16 |  |  |  |  |  |  |  |  |  | 
14 | c1ccc(-c2cc(-c3c[nH]nc3-c3ccccn3)ccn2)cc1 [GW576604] | 8 | 0 | 22 | 0 | 23 | 12 | 0 | 24 | 26 | 0 |  |  |  |  |  |  |  |  |  | 
15 | COc1ccc(CNC(=O)NC2CCN(c3ccnc(Nc4ccc(OC)cc4)n3)C2)cc1 (stereo not drawn) [GSK1379727] | 0 | 0 | 20 | 11 | 0 | 5 | 0 | 20 | 50 | 0 |  |  |  |  |  |  |  |  |  | 
16 | O=C(Nc1cccc(-c2nn3ncccc3c2-c2ccnc(Nc3cccc(C(F)(F)F)c3)n2)c1)c1c(F)cccc1F [GSK299495] | 0 | 0 | 1 | 13 | 0 | 4 | 100 | 56 | 41 | 92.6 |  |  |  |  |  |  |  |  |  | 
17 | Cc1c(Cn2c(C)nn3c(=O)cc(N4CCOC(C)C4)nc23)cccc1C(F)(F)F (stereo not drawn) [GSK2344444] | 2 | 0 | 0 | 0 | 0 | 21 | 14 | 0 | 0 | 0 |  |  |  |  |  |  |  |  |  | 

Row | Structure (SMILES) | %Inh (DAPK1) [%] | %Inh (DAPK2) [%] | %Inh (DAPK3) [%] | %Inh (DCAMKL1) [%] | %Inh (DCAMKL2) [%] | %Inh (DCAMKL3) [%] | %Inh (DDR1) [%] | %Inh (DDR2) [%] | %Inh (DLK) [%] | %Inh (DMPK2) [%] | %Inh (DAPK1; 1 µM) | %Inh (DAPK2; 1 µM) | %Inh (DAPK3; 1 µM) | %Inh (DCAMKL1; 1 µM) | %Inh (DCAMKL3; 1 µM) | %Inh (DDR1; 1 µM) | %Inh (DDR2; 1 µM) | %Inh (DLK; 1 µM) | %Inh (DMPK2; 1 µM) | %Inh (DCAMKL2; 1 µM)
18 | CN(C1=C(c2ccccc2)C(=O)NC1=O)c1ccccc1 [SB-334860] | 26 | 0 | 8 | 19 | 11 | 0 | 0 | 4 | 9 | 12 |  |  |  |  |  |  |  |  |  | 
19 | Cc1cccc(-c2nc(-c3ccc(S(C)(=O)=O)cc3)sc2-c2ccncc2)c1 | 4 | 0 | 0 | 0 | 0 | 0 | 0 | 9 | 0 | 53 |  |  |  |  |  |  |  |  |  | 
20 | O=c1cc(N2CCOCC2)nc2n(Cc3cccc(Cl)c3Cl)c(C3CC3)nn12 [GSK2358994] | 26 | 12 | 6 | 0 | 7 | 17 | 21 | 0 | 0 | 0 |  |  |  |  |  |  |  |  |  | 
21 | COc1cc2ncn(-c3cc(OCc4sccc4Cl)c(C(N)=O)s3)c2cc1OC [GSK448459] | 12 | 2 | 36 | 5 | 4 | 0 | 0 | 12 | 32 | 0 |  |  |  |  |  |  |  |  |  | 
22 | COc1cc2c(cc1OCCN1CCN(C)CC1)ncc1c3ccc(C#N)cc3[nH]c21 | 44 | 0 | 7 | 40 | 0 | 100 | 0 | 8 | 78 | 0 |  |  |  |  |  |  |  |  |  | 
23 | CN(C(=O)c1ccc(-c2cc(-c3c[nH]nc3-c3ccccn3)ccn2)cc1)C1CCOCC1 [GW810083] | 11 | 2 | 0 | 0 | 0 | 19 | 0 | 36 | 14 | 0 |  |  |  |  |  |  |  |  |  | 
24 | COc1cc(Nc2nccc(N3CCC(NC(=O)c4cccc(NC(C)=O)c4)C3)n2)cc(OC)c1OC (stereo not drawn) [GSK1379754] | 0 | 8 | 19 | 8 | 21 | 0 | 0 | 4 | 62 | 0 |  |  |  |  |  |  |  |  |  | 
25 | O=C1NC(=O)C(N2CCc3ccccc32)=C1c1cccc(Cl)c1 [SB-408010] | 5 | 0 | 0 | 0 | 21 | 21 | 0 | 0 | 0 | 0 |  |  |  |  |  |  |  |  |  | 
26 | O=C(NCCNc1ccnc(Nc2ccc(F)cc2)n1)Nc1ccccc1F [GSK1379880] | 0 | 0 | 9 | 19 | 0 | 24 | 29 | 18 | 0 | 0 |  |  |  |  |  |  |  |  |  | 
27 | Cc1cn2c(=O)cc(N3CCOCC3)nc2n1Cc1cccc(Cl)c1Cl [GSK2334006] | 13 | 19 | 22 | 0 | 0 | 0 | 30 | 14 | 21 | 15 |  |  |  |  |  |  |  |  |  | 
28 | Fc1ccc(-c2nn3c(OCC(F)(F)F)cccc3c2-c2ccncc2)cc1 [GW514784] | 0 | 0 | 0 | 0 | 0 | 36 | 80 | 81 | 40 | 95.3 |  |  |  |  |  |  |  |  |  | 
29 | N#Cc1c(N2CCOCC2)sc(-c2ccn[nH]2)c1-c1ccc(Cl)cc1 | 3 | 0 | 0 | 7 | 11 | 0 | 15 | 6 | 19 | 2 |  |  |  |  |  |  |  |  |  | 
30 | Fc1ccc(-c2ncn(CCCN3CCOCC3)c2-c2cccnc2)cc1 [SB-211743] | 9 | 0 | 28 | 19 | 6 | 3 | 0 | 24 | 0 | 0 |  |  |  |  |  |  |  |  |  | 
31 | c1ccc(-c2n[nH]cc2-c2ccnc3ccccc23)nc1 [GW271431] | 0 | 0 | 26 | 12 | 11 | 0 | 8 | 0 | 3 | 18 |  |  |  |  |  |  |  |  |  | 
32 | NS(=O)(=O)c1cccc(-c2ccc3nccc(-c4cccc(S(N)(=O)=O)c4)c3c2)c1 [GW867253] | 0 | 0 | 2 | 9 | 0 | 0 | 0 | 23 | 9 | 0 |  |  |  |  |  |  |  |  |  | 
33 | Cn1ccc2ncnc(Oc3ccc(NC(=O)Nc4ccncc4)c(Cl)c3)c21 | 0 | 0 | 0 | 13 | 0 | 0 | 35 | 34 | 0 | 0 |  |  |  |  |  |  |  |  |  | 
